In paper PMC8384837, “Expanding the binding specificity for RNA recognition by a PUF domain” one finds binding signal data, which are given here for five sequences.

What all share (experiment): yeast three-hybrid, YBZ-1, SC-Leu-His + 0.5 mM 3-AT, 4 days
What all share (conditions): tags: N-Gal4 AD-HA kept; label: inside an RPR1-promoter hybrid RNA with tandem MS2 sites; ssRNA

Assay [1] concerns the target PUM1 PUF domain R5-RSS (Homo sapiens, UniProt Q14671 828-1176, C1007R;R1008S;Q1011S). The procedure, abridged:
(§1)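 Sequencing with Illumina followed PCR amplification of the repeat regions from transformants grown four days on SC-Leu (input) or SC-Leu-His + 0.5 mM 3-AT (selection). The transformants were strain YBZ-1 with a LexA–MS2 coat fusion and a HIS3 reporter, carrying Pumilio-1 PUF domain libraries and matching RNA elements. The interaction score is the log change in variant frequency from input to selection, computed in log2 with a pseudocount of 1 for absent variants.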

The target in assay [2] is PUM1 PUF domain R5-RGN (Homo sapiens, UniProt Q14671 828-1176, C1007R;R1008G;Q1011N). Put shortly:
as §1

The target of assay [3] is PUM1 PUF domain R4-TPA (Homo sapiens, UniProt Q14671 828-1176, N971T;H972P;Q975A). The procedure, abridged:
as §1

Assay [4] deals with T1, PUM1 PUF domain R6-TRE (Homo sapiens, UniProt Q14671 828-1176, N1043T;Y1044R;Q1047E).
T1 sequence: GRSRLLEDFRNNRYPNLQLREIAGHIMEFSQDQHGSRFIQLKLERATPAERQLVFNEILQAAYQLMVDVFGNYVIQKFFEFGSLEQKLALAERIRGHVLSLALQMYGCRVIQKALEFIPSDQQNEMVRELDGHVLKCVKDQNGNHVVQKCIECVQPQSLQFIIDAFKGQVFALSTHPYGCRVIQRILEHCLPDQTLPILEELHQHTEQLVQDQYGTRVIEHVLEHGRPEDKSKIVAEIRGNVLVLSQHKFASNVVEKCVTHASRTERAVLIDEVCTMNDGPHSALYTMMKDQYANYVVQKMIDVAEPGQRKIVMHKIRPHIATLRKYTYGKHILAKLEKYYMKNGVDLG
The procedure, abridged: as §1

In assay [5] the target is PUM1 PUF domain R3-LSS (Homo sapiens, UniProt Q14671 828-1176, C935L;R936S;Q939S). Put shortly: as §1
Assay [6] addresses PUM1 PUF domain R3-TRV (Homo sapiens, UniProt Q14671 828-1176, C935T;Q939V). Put shortly: as §1
The target in assay [7] is PUM1 PUF domain R3-QRI (Homo sapiens, UniProt Q14671 828-1176, C935Q;Q939I). Put shortly: as §1
Assay [8] addresses PUM1 PUF domain R4-SQS (Homo sapiens, UniProt Q14671 828-1176, N971S;H972Q;Q975S). The procedure, abridged: as §1
Assay [9] addresses PUM1 PUF domain R4-QPC (Homo sapiens, UniProt Q14671 828-1176, N971Q;H972P;Q975C). Put shortly:
as §1

Sequence of PUM1 PUF domain R4-TPA (Q14671 828-1176 N971T/H972P/Q975A): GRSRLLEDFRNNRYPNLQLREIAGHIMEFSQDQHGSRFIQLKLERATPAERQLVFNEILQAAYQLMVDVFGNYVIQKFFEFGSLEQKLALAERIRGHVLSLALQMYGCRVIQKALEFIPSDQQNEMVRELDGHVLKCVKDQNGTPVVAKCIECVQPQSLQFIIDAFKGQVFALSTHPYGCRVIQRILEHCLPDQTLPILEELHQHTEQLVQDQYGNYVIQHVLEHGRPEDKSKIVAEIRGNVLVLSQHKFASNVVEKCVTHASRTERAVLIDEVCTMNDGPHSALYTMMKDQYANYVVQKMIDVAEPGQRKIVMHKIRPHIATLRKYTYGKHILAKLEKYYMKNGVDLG

In the case of “GGCUAGAACUAGUGGAUCCCCCGGCGCCCGGCGGCUCGAGCCCGGGUAAGUGUUAAUAGUCUGCAUGCCGCCGGGCGCCAUGCCUGCAGGUCGACUCUAGAAAACAUG”, the figures for the binding signal in assay [1] and in assay [2] were 2.86 log2 enrichment (interaction score) and 2.27 log2 enrichment (interaction score), respectively.
For the sequence “GGCUAGAACUAGUGGAUCCCCCGGCGCCCGGCGGCUCGAGCCCGGGUAAGUGUACAUAGUCUGCAUGCCGCCGGGCGCCAUGCCUGCAGGUCGACUCUAGAAAACAUG”, the binding signal in assay [3] was 3.56 log2 enrichment (interaction score).
For the sequence “GGCUAGAACUAGUGGAUCCCCCGGCGCCCGGCGGCUCGAGCCCGGGUAAGUGGAAAUAGUCUGCAUGCCGCCGGGCGCCAUGCCUGCAGGUCGACUCUAGAAAACAUG”, the binding signal in assay [4] is 5.05 log2 enrichment (interaction score).
With “GGCUAGAACUAGUGGAUCCCCCGGCGCCCGGCGGCUCGAGCCCGGGUAAGUGUAAGUAGUCUGCAUGCCGCCGGGCGCCAUGCCUGCAGGUCGACUCUAGAAAACAUG”, the binding signal in [5] is 5.06 log2 enrichment (interaction score); in [6] it was 1.18 log2 enrichment (interaction score); in assay [7] it was 3.99 log2 enrichment (interaction score).
Consider “GGCUAGAACUAGUGGAUCCCCCGGCGCCCGGCGGCUCGAGCCCGGGUAAGUGUAUAUAGUCUGCAUGCCGCCGGGCGCCAUGCCUGCAGGUCGACUCUAGAAAACAUG”, for which the binding signal in [3] was 4.12 log2 enrichment (interaction score); in [8] it was 0.2 log2 enrichment (interaction score); in assay [9] it was 2.52 log2 enrichment (interaction score).
